According to PubChem BioAssay AID1259240 (Keith Lab, Institute of Cancer Science, University of …, 2017):
Calls of active or inactive are those of the source. Rule as the data show it: active = fold change mostly below about -2 (no sharp cut-off); inactive = mostly above about -1.8.

Assay: modulation of TERT promoter-driven luciferase – cell-based, luciferase reporter, human, primary screen (AID 1259240)
Settings: A2780 TERT promoter luciferase reporter, 16 h; at 20 µM, fold versus average of vehicle-only wells

Row | SMILES | fold change
1 | CC1CCN(C(=O)Cn2cc(/C=C3/C(=O)Nc4ccccc43)c3ccccc32)CC1 | 1.13 (inactive)
2 | Cc1cc(C(F)(F)F)nc(Nc2nc3ccccc3o2)n1 | -1.19 (inactive)
3 | CC(C)n1cnc2cc(NCc3ccncc3)ccc21 | -2.71 (active)
4 | CN1CCc2c(sc3c2C(=O)NC(c2cccc(Cl)c2Cl)N3)C1 (stereo not given) | -1.43 (inactive)
5 | CCOC(=O)c1c(C=O)c2ccccc2n1C | 1.15 (inactive)
6 | CN(CC(=O)Nc1ccc2c(c1)OCO2)S(=O)(=O)c1ccc2c(c1)c(=O)n(C)c(=O)n2C | -1.32 (inactive)
7 | O=C(Cn1c(=O)n(Cc2ccco2)c(=O)c2ccccc21)Nc1ccc(Cl)cc1Cl | -1.13 (inactive)
8 | CCOC(=O)c1nnn(-c2nonc2N)c1CNc1ccc(F)cc1 | 1.3 (inactive)
9 | CCC(=O)OCCNc1cc(N2CCCC2)c2noc3c2c1C(=O)c1ccccc1-3 | 2.08 (active)
10 | Cc1ccc(Cn2nc(C)c(NC(=O)c3onc(C)c3Cl)c2C)cc1 | 1.31 (inactive)
11 | CCOC(=O)c1c(C)n(C)c2ccc(OCC(O)CN3CCCCC3C)cc12 (stereo not given) | -2.14 (active)
12 | COc1cccc(-c2nc(S(=O)(=O)c3ccc(C)cc3)c(N(C)C)o2)c1 | -1.82 (inactive)
13 | CCOc1ccc2[nH]c(C)c(CN3CC4(C)CC3CC(C)(C)C4)c(=O)c2c1 (stereo not given) | -1.96 (inactive)
14 | COc1cc(/C=C2\SC(N3CCN(C)CC3)=NC2=O)cc(OC)c1OC | -1.05 (inactive)
15 | COc1cc2c(c(OC)c1OC)C(c1cccnc1)CC(=O)N2 (stereo not given) | -1.07 (inactive)
16 | COCCN1C(=O)c2oc3ccc(F)cc3c(=O)c2C1c1cccc(O)c1 (stereo not given) | -1.86 (inactive)
17 | O=C(CSc1ncnc2ccccc12)NC1CCCCC1 | 1.03 (inactive)
18 | COc1ccc(S(=O)(=O)N2N=C(c3ccc(NS(C)(=O)=O)cc3)CC2c2ccco2)cc1 (stereo not given) | 1.12 (inactive)
19 | CCOc1ccc(S(=O)(=O)n2c(C)nc3ccccc32)cc1 | -1.6 (inactive)
20 | Cn1c(=O)c2c(SCC(=O)Nc3ccc(F)cc3)nc(-c3ccco3)nc2n(C)c1=O | 1.12 (inactive)

Row | SMILES | fold change
21 | CCOC(=O)C1CCCN(c2c(NCCCN3CC(C)CC(C)C3)c(=O)c2=O)C1 (stereo not given) | -1.02 (inactive)
22 | CCn1c(NCc2ccc(Cl)cc2)nc2ccccc21 | 1.05 (inactive)
23 | Cc1ccc(NC(=O)CC2Sc3ccc(C(F)(F)F)cc3NC2=O)cc1C (stereo not given) | -1.24 (inactive)
24 | Cc1ccc(-c2cc(N)n(S(=O)(=O)c3cccc4nsnc34)n2)cc1 | -1.42 (inactive)
25 | CN1CCN(C(=O)C2CCN(c3ccc(N4CCOCC4)nn3)CC2)CC1 | -1.4 (inactive)
26 | Cc1nc(SCc2c(F)cccc2Cl)c2c(=O)n(C)c(=O)n(C)c2n1 | 1.27 (inactive)
27 | COc1ccc(-c2n[nH]c3c2C(c2ccc(Cl)cc2)NC3=O)cc1 (stereo not given) | -3 (active)
28 | CCN1CCN(C(=O)c2cc3c(=O)[nH]c4ccccc4c3n2C)CC1 | 1.05 (inactive)
29 | CCCc1nc2ccccc2c2nc(N)nn12 | -2.02 (active)
30 | CN(C)c1ccc(/C=c2\sc3nc(-c4ccco4)nn3c2=O)cc1 | 1.37 (inactive)
31 | CCN(CC)CCNc1nc2c(c(=O)[nH]c(=O)n2C)n1CCCc1ccccc1 | -2.06 (active)
32 | CCOC(=O)C1CCCN(c2c(NCC3COc4ccccc4O3)c(=O)c2=O)C1 (stereo not given) | 1.35 (inactive)
33 | CCN1CCN(CCNc2cc(C)nc3c(-c4ccc(OC)c(OC)c4)c(C)nn23)CC1 | -1.31 (inactive)
34 | O=C(Cn1c(=O)c(C(F)(F)F)nc2ccccc21)N1CCCC1 | -1.02 (inactive)
35 | CCCN(CCC)c1c(NC2CCN(C(=O)OCC)CC2)c(=O)c1=O | -1.25 (inactive)
36 | CCOC(=O)c1nn(-c2ccc(OC)cc2)c(=O)c2c(NC(C)=O)scc12 | 1.14 (inactive)
37 | Cc1ccc(-c2nc3cnccn3c2Nc2ccccc2C)o1 | -1.64 (inactive)
38 | Cc1ccc2c(c1)/C(=c1/sc3n(c1=O)CN(c1ccc(Cl)cc1)CN=3)C(=O)N2 | -1.65 (inactive)
39 | O=c1/c(=C/c2c(F)cccc2Cl)sc2nc(-c3ccco3)nn12 | 1.03 (inactive)
40 | CCCOc1ccc(Cc2nn3c(=O)/c(=C\c4cccc(OC(C)=O)c4)sc3nc2=O)cc1 | -1.43 (inactive)
